# Only some compounds are listed: those with a hit (about 21% of all), similar ones and a draw of the others.
# ClpP mod = qHTS Assay for Activators of ClpP | ATP-dependent Clp protease proteolytic subunit (Bacillus subtilis (strain 168)), P80244 | purified B. subtilis ClpP, FRET peptide cleavage, 20 min | Potency, µM (highest dose often 57.5 µM), for inactives: at the highest dose activity change, negative = active | 1.9% of 340,000 active | AID 651965, 2013; active means well fitted falling curve with a large enough effect; inconclusive means small, poorly fitted or top-dose-only effect; inactive means no such curve, though single readings can be large or run the other way; further: potency means the concentration at half of the fitted maximal effect; the source files actives as falling curves though it sought activators and does not explain the sign; nearly all actives have a fitted effect of over 65% in size
#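 ClpP 10 microg/mL final, pH 8 Tris/KCl buffer with BSA, glycerol, Tween-20; compound pinned in; FRET-FV substrate; RT 20 min; Ex320/Em430; ΔFRET vs ADEP 5.8 microM, DMSO, no enzyme.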
# TDP1 cell noCPT = qHTS for Inhibitors of human tyrosyl-DNA phosphodiesterase 1 (TDP1): qHTS in cells in absence of CPT; Potency, µM (highest dose often 46.2 µM), inactives show at the top dose activity change, negative = growth inhibition, most hits filed as inhibitors; DT40 Tdp1-/- hTDP1 cells, no CPT, ATP luminescence, 48 h; AID 686978, 2013; 15% of 420,000 active; further: potency means the concentration at half of the fitted maximal effect; on the % scale 0 is the no-effect control and ±100 the full control effect; nearly all actives have a fitted effect of over 55% in size
#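 Readout: luminescence from CellTiter-Glo after 30 min in the dark at RT. Cells: DT40 Tdp1-/- with stable hTDP1, 400/well. Exposure: compounds alone, ≥48 hr, 37 °C.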
# IL-1B inflam inh = inflammasome signaling inhibition, IL-1 beta readout; activity change, % at 57.5 µM; AID 743279; 4.7% of 360,000 active; THP-1 LPS/ATP IL-1B secretion, AlphaLISA, 16 h; stronger effect = lower value; in the data active means activity change below about -50%; inconclusive means mostly about -30% to -49%; further: on the % scale 0 is the no-effect control and ±100 the full control effect
#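 Secreted IL-1B measured by AlphaLISA bead assay after 16 h compound exposure of THP-1 cells; compounds (final up to 57.5 uM) added 1 h before LPS (250 ng/mL) and ATP (1.25 mM) stimulation; lower signal means less secretion.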
# TDP1 cell CPT = growth inhibition of DT40 Tdp1-/-;hTDP1 cells with camptothecin (screen for TDP1 inhibitors); Potency, µM (highest dose often 46.2 µM), for inactives: at the top dose activity change, negative = growth inhibition, usual class: inhibitors; 12% of 420,000 active; chicken DT40 Tdp1-/-;hTDP1 cells + 20 nM CPT, ATP luminescence, 48 h; further: potency means the concentration at half of the fitted maximal effect; on the % scale 0 is the no-effect control and ±100 the full control effect; nearly all actives have a fitted effect of over 55% in size
#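 Cell growth measured by CellTiter-Glo luminescence after a minimum 48 h, 37 C compound exposure with 20 nM CPT in Tdp1-knockout DT40 cells stably expressing hTDP1, seeded 400/well; qHTS titration format.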
# DRD3 agonist = D3 dopamine receptor (human) agonism. max activation, %. D3R DiscoveRx beta-arrestin cells, luminescence, 90 min. AID 652048. 0.58% of 410,000 active; in the data active means max activation above about 30%; further: 0% is about no effect
#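 Cells at 1500/well, incubated overnight, then treated with pinned compounds (dopamine as control) for 90 min at 37 degrees C. DiscoveRx reagent added for 30 - 60 minutes at room temperature; luminescence read.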
# D3 antag = D3 dopamine receptor (human) antagonism. D3R cells, DiscoveRx beta-arrestin luminescence, antagonist mode; stronger effect = lower value. max response, negative = inhibition, %. 2.5% of 360,000 active. AID 652054; in the data active means max response below about -50%; inconclusive means no clear call, values can overlap the other calls; further: on the % scale 0 is the no-effect control and ±100 the full control effect
#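 Cells plated overnight at 1500 cells/well, then exposed to library compounds with dopamine controls for 90 minutes at 37 degrees C. DiscoveRx reagent added for 30–60 minutes at room temperature; luminescence read, quantitative HTS format.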
# An asterisk follows results filed as active; ? = inconclusive; . = no result given; [ ] = remark or other dose. Unless noted, the call rests on the fitted dose curve; in most records, active means well fitted inhibition curve with a large enough effect; inconclusive means small, poorly fitted or top-dose-only effect; inactive means flat fitted curve, though single readings scatter.
SMILES,ClpP mod,TDP1 cell noCPT,IL-1B inflam inh,TDP1 cell CPT,DRD3 agonist,D3 antag
CC/C(=C(\c1ccc(O)cc1)c1ccc(OCCN(C)C)cc1)c1ccccc1,0%,15µM*,12,?,-50,-7
O=C(Nc1ccccc1)Oc1ccccc1,-2%,-2%,-8,7%,-7,-9
COC(=O)C1=C(c2ccc(OC)c(OC)c2)C[C@@H]2CC[C@H]1N2C(=O)N1CCOCC1,1%,?,9,21µM*,-1,0
COc1ccc(C2CN(C)CC2C(=O)c2ccc(F)cc2)cc1Cl (stereo unspecified),.,21µM*,-58*,-14%,-20,0
COC(=O)C1=C(c2cccc(C#N)c2)C[C@@H]2CC[C@H]1N2C(=O)N1CCC(O)CC1,1%,-7%,19,5%,11,15
Cc1ccccc1-c1ccc2n1Cc1cnnn1-c1ccccc1-2,5%,?,-8,?,1,2
Clc1cccc(C(c2ccc3nc[nH]c3c2)n2ccnc2)c1 (stereo unspecified),.,27µM*,.,?,2,.
C=C[C@H](Cc1ccccc1)N(Cc1ccccc1)S(=O)(=O)N(Cc1ccccc1)[C@H](C=C)Cc1ccccc1,1%,13µM*,44,?,-18,-18
O=C1CCO1,.,4%,.,5%,2,.
CN1CC[C@@]2(C)c3cc(O)ccc3N(C)C12 (stereo partly specified),-3%,?,.,4µM*,.,.
CN1C(=O)C(=Cc2ccc(SC3CCCCC3)o2)C(=O)N(C)C1=O,.,-1%,10,-3%,2,0
OCCN(CCO)CCO,.,1%,.,16%,6,.
COC(=O)C1=C(c2ccc(OC(F)(F)F)cc2)C[C@@H]2CC[C@H]1N2C(=O)NCc1cc(C)oc1C(F)(F)F,1%,21µM*,16,?,-3,5
COc1ccc(-n2nnnc2C(CCSC)N2CCC(n3c(=O)[nH]c4ccccc43)CC2)cc1 (stereo unspecified),2%,21µM*,-27,?,15,91
O=C(c1cccs1)N1CCC(C(=O)O)(c2ccccc2)CC1,1%,-13%,29,-17%,-1,-4
CC(=O)[C@@]1(O)CC[C@H]2[C@@H]3C[C@H](C)C4=CC(=O)CC[C@]4(C)[C@H]3CC[C@@]21C,-2%,29µM*,?,?,12,24
CCn1nc(/C=C/c2ccccc2)nc2c(=O)n(C)c(=O)nc1-2,.,2.1µM*,-110*,1.6µM*,-10,?
C[N+]1(C)C2CC(OC(=O)C(CO)c3ccccc3)CC1C1OC12 (stereo unspecified),-4%,3%,-20,-22%,-5,-16
CCc1cc(=O)oc2cc(OCC(=O)N3C[C@H]4C[C@@H](C3)c3cccc(=O)n3C4)ccc12,5%,18%,-6,7%,2,-7
Clc1ccc2sc(C3CCNCC3)nc2c1,-2%,-24%,-20,0%,-22,-15
COC(=O)C(O)(c1ccc(NC(=O)NC2CCCCC2)cc1)C(F)(F)F (stereo unspecified),1%,?,13,-16%,-4,8
CC(C)C(=O)Nc1ccc(S(=O)(=O)N2CC3CC(C2)c2cccc(=O)n2C3)cc1 (stereo unspecified),-3%,-17%,0,-5%,-2,-7
Cc1ccccc1-n1c(/C=C/c2ccccc2F)nc2ccccc2c1=O,?,8.2µM*,.,21µM*,0,.
C[C@H](NC(=O)CCC(=O)N1C[C@H]2C[C@H](C1)c1cccc(=O)n1C2)c1ccccc1,-6%,5%,11,10%,1,12
CCN(CC)CCC(=O)O[C@H]1CC[C@]2(C)C3CC[C@@]4(C)C(CC[C@]4(C)O)C3CC[C@H]2C1 (stereo partly specified),-2%,?,31,?,-15,-22
SMILES,ClpP mod,TDP1 cell noCPT,IL-1B inflam inh,TDP1 cell CPT,DRD3 agonist,D3 antag
O=C1Nc2ccc(Cl)cc2C(c2ccccc2)=NC1O (stereo unspecified),.,?,.,?,-7,.
O=[N+]([O-])c1ccc(Oc2ccc(N=C=S)cc2)cc1,.,12µM*,.,?,3,.
CC12CCC3C(CCC4CC(=O)OCC43C)C1CCC2O (stereo unspecified),2%,-5%,20,3%,0,-17
COc1cccc(Nc2nc(C(N)Cc3ccc(F)cc3)cs2)n1 (stereo unspecified),-2%,8.2µM*,-64*,18µM*,-1,2
COc1cccc(N2C(=O)NC(=O)C3(Cc4cc(C)ccc4N(C)C3)C2=O)c1 (stereo unspecified),1%,?,2,?,-16,0
CN(c1ccccc1N(C)S(=O)(=O)c1ccccc1)S(=O)(=O)c1ccccc1,0%,?,56,3%,1,9
CCCCCSc1cc(OC)c(CCNC)cc1OC,-1%,16µM*,0,16µM*,-14,?
COc1ccc(-c2nn3c(=O)cc(CN4CCN(C(=O)COc5ccc(F)cc5)CC4)nc3s2)cc1,4%,?,.,-28%,1,.
O=C(Cc1cccc(C(F)(F)F)c1)N1CCN(CC(=O)N2CCCC2)CC1,-7%,0%,17,0%,-3,7
CN(C)c1ccc(/C=C/c2ccnc3c(O)cccc23)cc1,-1%,10µM*,.,-98%,.,.
COc1ccc(C(=O)C2CCCN(Cc3ccccn3)C2)c(OC)c1 (stereo unspecified),1%,15µM*,10,21µM*,-7,-2
Cc1ccc(CNCc2c(C(=O)O)n(Cc3ccccc3C)c3cc(C)ccc23)cc1,1%,7.3µM*,.,?,-8,.
CC(C)c1cc(Br)c(NC(=O)Nc2cccnc2)c(Br)c1,-1%,4%,24,-3%,1,-3
O=C1NC(=O)C2(C(=O)N1)C(c1ccc(F)cc1)NC(=S)NC2c1ccc(F)cc1 (stereo unspecified),1%,4%,28,-16%,15,-9
COc1ccc(-n2c(O)c(/C=C/C=Nc3ccccc3)c(=O)[nH]c2=O)cc1,-1%,2%,0,4%,2,-4
c1ccc(CN2CCN(Cc3ccc4c(c3)OCCO4)CC2)cc1,-2%,-26%,0,0%,-15,-76*
